Legend:
Test in all cases: DAPPL (digital affinity profiling via proximity ligation, sequencing); 10 mM Tris-HCl pH 7.5, 50 mM NaCl, 1 mM DTT, 4% glycerol, room temperature, 30 min; GST-TFs on glutathione beads, 16-mer random dsDNA library, 0.1% formaldehyde crosslink after washing; high values mean tight binding
[1] = target: T1, FEV (Homo sapiens, UniProt Q99581 1-238); settings: protein: recombinant; tags: N-terminal GST; dsDNA, one strand shown
T1 sequence: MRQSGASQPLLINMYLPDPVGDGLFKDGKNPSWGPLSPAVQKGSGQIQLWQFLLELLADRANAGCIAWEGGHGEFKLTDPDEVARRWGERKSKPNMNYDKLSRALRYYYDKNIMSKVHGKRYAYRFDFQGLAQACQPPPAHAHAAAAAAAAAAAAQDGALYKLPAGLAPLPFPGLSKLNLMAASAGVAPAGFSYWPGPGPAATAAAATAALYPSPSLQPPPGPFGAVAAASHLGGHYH
How it was run: (§1)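 Human transcription factors were made in yeast as GST fusions, captured on glutathione beads and barcoded with DNA. With a tag-only sample included, the pool was incubated with 200 nmole of a random double-stranded 16-mer DNA library in Tris/NaCl/DTT/glycerol buffer at room temperature for 30 min, then crosslinked with 0.1% formaldehyde after washing, ligated by proximity, amplified and sequenced. For binding signal, each hexamer's read frequency for a factor is divided by its frequency for the tag-only sample.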

[2] = target: ETV5 (Homo sapiens, UniProt P41161 1-510); settings: protein: recombinant; tags: N-terminal GST; dsDNA, one strand shown
How it was run: as §1

[3] = target: HSF1 (Homo sapiens, UniProt Q00613 1-529); settings: protein: recombinant; tags: N-terminal GST; chain copies: 3; dsDNA, one strand shown
How it was run: as §1

[4] = target: T2, SPIC (Homo sapiens, UniProt Q8N5J4 1-248); settings: protein: recombinant; tags: N-terminal GST; dsDNA, one strand shown
T2 sequence: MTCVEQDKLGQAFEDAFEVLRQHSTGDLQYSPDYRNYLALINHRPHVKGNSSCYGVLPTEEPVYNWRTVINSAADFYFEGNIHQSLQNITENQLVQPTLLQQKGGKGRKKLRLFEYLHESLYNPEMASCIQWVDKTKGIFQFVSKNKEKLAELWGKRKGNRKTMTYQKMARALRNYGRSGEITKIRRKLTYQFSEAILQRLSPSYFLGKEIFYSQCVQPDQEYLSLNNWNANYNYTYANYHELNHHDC
How it was run: as §1

[5] = target: ELF4 (Homo sapiens, UniProt Q99607 1-663); settings: protein: recombinant; tags: N-terminal GST; dsDNA, one strand shown
How it was run: as §1

[6] = target: T3, ELK4 (Homo sapiens, UniProt P28324-2 1-405); settings: protein: recombinant; tags: N-terminal GST; dsDNA, one strand shown
T3 sequence: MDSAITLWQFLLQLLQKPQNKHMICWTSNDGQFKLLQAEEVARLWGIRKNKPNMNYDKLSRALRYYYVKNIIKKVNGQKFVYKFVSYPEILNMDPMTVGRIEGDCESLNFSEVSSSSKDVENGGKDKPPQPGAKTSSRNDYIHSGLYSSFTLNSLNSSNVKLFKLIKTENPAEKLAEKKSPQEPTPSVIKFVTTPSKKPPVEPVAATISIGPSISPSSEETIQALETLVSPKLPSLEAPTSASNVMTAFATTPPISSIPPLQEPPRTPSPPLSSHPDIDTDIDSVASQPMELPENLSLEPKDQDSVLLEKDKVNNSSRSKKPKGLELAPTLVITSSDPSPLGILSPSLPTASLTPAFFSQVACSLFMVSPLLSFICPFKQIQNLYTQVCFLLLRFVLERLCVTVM
How it was run: as §1

[7] = target: T4, ETV2 (Homo sapiens, UniProt O00321 1-342); settings: protein: recombinant; tags: N-terminal GST; dsDNA, one strand shown
T4 sequence: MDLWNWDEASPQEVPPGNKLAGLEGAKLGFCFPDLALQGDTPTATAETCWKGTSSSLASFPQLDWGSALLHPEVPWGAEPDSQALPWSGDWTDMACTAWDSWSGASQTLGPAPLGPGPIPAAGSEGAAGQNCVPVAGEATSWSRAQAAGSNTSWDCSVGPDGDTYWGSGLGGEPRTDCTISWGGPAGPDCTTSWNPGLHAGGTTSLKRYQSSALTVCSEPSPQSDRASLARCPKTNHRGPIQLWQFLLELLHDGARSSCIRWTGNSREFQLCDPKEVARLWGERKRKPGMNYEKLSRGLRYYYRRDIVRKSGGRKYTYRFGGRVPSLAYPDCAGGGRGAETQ
How it was run: as §1

[8] = target: T5, ELF3 (Homo sapiens, UniProt P78545 1-371); settings: protein: recombinant; tags: N-terminal GST; dsDNA, one strand shown
T5 sequence: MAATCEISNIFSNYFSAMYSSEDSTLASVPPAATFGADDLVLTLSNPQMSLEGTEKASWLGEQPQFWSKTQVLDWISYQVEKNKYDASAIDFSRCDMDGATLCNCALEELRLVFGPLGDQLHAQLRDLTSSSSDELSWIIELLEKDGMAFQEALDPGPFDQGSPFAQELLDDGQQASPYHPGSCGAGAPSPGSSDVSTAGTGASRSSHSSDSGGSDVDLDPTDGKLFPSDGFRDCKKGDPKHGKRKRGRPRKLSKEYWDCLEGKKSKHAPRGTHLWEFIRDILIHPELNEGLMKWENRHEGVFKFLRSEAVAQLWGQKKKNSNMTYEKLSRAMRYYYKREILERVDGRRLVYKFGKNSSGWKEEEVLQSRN
How it was run: as §1

[9] = target: CRX (Homo sapiens, UniProt O43186 1-299); settings: protein: recombinant; tags: N-terminal GST; dsDNA, one strand shown
How it was run: as §1

[10] = target: ETV1 (Homo sapiens, UniProt P50549 1-477); settings: protein: recombinant; tags: N-terminal GST; dsDNA, one strand shown
How it was run: as §1

[11] = target: T6, ERF (Homo sapiens, UniProt P50548 1-548); settings: protein: recombinant; tags: N-terminal GST; dsDNA, one strand shown
T6 sequence: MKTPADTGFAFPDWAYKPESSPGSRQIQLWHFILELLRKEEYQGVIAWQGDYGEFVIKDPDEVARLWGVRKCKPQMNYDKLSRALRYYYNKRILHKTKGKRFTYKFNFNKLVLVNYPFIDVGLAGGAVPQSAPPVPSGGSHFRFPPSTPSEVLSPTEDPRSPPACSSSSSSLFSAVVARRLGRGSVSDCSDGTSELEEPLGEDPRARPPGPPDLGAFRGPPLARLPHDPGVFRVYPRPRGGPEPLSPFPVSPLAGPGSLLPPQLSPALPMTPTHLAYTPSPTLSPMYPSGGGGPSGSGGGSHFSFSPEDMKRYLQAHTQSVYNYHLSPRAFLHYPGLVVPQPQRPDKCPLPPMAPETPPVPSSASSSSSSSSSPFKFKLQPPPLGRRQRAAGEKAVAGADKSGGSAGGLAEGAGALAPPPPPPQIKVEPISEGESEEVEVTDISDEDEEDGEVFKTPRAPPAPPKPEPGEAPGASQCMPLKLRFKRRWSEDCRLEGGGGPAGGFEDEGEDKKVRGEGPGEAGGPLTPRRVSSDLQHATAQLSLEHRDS
How it was run: as §1

[12] = target: T7, ETV3L (Homo sapiens, UniProt Q6ZN32 1-361); settings: protein: recombinant; tags: N-terminal GST; dsDNA, one strand shown
T7 sequence: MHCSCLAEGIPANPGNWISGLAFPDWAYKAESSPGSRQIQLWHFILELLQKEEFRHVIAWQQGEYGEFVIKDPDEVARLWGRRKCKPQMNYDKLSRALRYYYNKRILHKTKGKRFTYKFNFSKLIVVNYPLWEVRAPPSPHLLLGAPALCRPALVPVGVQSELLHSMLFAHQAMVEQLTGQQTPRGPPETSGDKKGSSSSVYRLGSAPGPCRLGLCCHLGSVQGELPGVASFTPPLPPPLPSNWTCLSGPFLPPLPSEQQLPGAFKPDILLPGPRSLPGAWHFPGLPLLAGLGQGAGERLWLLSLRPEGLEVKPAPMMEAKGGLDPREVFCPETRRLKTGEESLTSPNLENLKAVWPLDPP
How it was run: as §1

[13] = target: T8, ETS2 (Homo sapiens, UniProt P15036 1-469); settings: protein: recombinant; tags: N-terminal GST; dsDNA, one strand shown
T8 sequence: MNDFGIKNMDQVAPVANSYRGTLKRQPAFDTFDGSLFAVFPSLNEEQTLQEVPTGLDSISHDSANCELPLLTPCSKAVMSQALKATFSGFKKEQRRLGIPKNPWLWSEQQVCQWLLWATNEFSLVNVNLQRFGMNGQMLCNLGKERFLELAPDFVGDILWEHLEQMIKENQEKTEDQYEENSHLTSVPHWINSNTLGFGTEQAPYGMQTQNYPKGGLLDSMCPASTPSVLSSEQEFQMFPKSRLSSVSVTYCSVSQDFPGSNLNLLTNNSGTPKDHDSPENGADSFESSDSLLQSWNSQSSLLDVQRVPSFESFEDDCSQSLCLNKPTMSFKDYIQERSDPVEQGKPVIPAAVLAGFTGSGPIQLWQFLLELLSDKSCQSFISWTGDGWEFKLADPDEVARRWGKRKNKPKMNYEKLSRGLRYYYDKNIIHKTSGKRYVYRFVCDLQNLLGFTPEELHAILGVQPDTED
How it was run: as §1

[14] = target: T9, SPDEF (Homo sapiens, UniProt O95238 1-335); settings: protein: recombinant; tags: N-terminal GST; dsDNA, one strand shown
T9 sequence: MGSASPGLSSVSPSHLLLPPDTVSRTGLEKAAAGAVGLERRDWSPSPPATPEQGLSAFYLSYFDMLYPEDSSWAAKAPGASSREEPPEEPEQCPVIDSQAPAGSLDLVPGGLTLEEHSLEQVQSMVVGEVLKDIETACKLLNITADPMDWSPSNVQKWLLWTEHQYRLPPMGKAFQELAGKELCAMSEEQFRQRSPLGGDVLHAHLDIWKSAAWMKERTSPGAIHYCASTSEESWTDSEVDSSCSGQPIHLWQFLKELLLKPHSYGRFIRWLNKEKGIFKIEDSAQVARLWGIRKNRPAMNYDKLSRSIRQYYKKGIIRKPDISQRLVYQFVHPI
How it was run: as §1

[15] = target: T10, ETV7 (Homo sapiens, UniProt Q9Y603 1-341); settings: protein: recombinant; tags: N-terminal GST; dsDNA, one strand shown
T10 sequence: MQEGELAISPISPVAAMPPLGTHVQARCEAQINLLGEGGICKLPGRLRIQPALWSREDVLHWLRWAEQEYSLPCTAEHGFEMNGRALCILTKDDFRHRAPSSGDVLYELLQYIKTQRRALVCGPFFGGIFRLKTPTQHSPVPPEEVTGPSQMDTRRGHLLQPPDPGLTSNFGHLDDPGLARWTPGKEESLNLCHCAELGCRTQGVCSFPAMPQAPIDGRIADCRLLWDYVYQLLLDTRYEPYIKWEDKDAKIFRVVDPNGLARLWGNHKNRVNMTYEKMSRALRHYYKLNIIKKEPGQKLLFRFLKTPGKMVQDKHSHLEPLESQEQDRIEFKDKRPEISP
How it was run: as §1

[16] = target: T11, ELF5 (Homo sapiens, UniProt Q9UKW6-2 1-255); settings: protein: recombinant; tags: N-terminal GST; dsDNA, one strand shown
T11 sequence: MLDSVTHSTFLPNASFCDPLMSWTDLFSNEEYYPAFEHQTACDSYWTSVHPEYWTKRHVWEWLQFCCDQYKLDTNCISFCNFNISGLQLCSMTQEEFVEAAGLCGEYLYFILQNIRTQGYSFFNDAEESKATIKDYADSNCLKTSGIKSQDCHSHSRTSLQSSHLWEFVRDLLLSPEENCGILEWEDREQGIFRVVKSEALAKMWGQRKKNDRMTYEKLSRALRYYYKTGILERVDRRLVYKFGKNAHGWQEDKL
How it was run: as §1

[17] = target: T12, ETV3 (Homo sapiens, UniProt P41162-2 1-143); settings: protein: recombinant; tags: N-terminal GST; dsDNA, one strand shown
T12 sequence: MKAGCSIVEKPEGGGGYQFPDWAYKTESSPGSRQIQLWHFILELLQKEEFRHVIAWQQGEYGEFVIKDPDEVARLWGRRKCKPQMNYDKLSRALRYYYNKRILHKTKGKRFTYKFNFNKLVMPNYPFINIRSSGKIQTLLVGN
How it was run: as §1

[18] = target: ETV6 (Homo sapiens, UniProt P41212 1-452); settings: protein: recombinant; tags: N-terminal GST; dsDNA, one strand shown
How it was run: as §1

ELF4, sequence (Q99607 whole entry): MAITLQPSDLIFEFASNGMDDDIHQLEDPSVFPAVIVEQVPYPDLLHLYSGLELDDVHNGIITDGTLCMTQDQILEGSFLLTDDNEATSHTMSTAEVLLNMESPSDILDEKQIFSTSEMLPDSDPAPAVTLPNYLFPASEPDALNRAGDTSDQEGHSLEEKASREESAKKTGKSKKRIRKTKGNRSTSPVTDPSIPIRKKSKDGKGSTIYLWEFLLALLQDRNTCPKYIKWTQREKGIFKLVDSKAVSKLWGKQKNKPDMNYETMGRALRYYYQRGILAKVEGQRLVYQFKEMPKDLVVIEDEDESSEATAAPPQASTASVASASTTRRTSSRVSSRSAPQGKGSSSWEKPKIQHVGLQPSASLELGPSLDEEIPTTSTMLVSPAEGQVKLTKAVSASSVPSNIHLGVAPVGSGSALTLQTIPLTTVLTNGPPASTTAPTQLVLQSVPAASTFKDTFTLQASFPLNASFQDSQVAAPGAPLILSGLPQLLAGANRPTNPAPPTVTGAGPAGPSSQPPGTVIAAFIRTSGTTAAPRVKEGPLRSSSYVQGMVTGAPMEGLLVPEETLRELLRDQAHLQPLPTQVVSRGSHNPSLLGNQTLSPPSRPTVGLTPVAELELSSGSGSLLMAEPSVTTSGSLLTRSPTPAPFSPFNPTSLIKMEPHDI
ETV1, sequence (P50549 whole entry): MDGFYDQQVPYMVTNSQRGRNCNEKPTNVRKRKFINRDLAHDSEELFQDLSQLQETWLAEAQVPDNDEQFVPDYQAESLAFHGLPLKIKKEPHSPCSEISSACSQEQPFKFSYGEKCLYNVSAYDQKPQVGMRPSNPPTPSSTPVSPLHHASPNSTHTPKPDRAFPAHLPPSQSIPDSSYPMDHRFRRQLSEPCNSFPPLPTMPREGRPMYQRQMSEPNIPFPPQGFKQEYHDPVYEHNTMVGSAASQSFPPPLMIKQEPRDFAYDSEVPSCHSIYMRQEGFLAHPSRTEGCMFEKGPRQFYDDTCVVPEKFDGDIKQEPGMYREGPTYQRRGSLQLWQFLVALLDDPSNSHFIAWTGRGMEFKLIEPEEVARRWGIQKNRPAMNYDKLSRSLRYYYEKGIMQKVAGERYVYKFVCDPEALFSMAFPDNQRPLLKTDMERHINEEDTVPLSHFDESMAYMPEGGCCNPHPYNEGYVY
CRX, sequence (O43186 whole entry): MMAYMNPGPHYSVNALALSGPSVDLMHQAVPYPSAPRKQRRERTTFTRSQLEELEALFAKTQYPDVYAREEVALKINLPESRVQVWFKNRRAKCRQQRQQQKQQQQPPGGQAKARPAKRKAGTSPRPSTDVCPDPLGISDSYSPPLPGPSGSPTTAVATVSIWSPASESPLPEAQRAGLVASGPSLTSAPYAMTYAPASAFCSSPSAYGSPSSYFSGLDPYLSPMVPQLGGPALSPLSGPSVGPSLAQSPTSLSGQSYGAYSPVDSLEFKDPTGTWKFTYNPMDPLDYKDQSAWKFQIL
HSF1, sequence (Q00613 whole entry): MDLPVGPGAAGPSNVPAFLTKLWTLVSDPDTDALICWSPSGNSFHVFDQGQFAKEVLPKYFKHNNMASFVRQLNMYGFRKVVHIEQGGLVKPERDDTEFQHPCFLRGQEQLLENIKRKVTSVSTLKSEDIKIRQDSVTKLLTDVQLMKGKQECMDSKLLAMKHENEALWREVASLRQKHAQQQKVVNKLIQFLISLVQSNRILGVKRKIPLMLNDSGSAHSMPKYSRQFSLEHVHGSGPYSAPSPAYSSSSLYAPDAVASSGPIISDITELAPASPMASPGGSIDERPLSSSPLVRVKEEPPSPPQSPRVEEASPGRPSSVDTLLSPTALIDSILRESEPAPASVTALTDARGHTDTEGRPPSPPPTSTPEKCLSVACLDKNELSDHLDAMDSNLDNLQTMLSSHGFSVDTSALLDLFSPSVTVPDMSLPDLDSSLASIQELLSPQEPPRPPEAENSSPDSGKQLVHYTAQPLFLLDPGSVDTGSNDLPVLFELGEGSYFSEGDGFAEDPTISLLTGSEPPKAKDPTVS
ETV6, sequence (P41212 whole entry): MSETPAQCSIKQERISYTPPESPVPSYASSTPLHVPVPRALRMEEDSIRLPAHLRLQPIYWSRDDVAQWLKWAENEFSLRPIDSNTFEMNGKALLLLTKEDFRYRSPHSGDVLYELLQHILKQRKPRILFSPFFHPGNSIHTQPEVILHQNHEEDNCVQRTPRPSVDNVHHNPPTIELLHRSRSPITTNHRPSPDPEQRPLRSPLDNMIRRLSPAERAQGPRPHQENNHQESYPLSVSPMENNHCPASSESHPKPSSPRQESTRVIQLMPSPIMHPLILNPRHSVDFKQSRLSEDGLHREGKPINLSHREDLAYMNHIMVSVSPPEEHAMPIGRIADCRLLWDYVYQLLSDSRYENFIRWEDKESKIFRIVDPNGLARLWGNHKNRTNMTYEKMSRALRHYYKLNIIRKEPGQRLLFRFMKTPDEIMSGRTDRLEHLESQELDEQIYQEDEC
ETV5, sequence (P41161 whole entry): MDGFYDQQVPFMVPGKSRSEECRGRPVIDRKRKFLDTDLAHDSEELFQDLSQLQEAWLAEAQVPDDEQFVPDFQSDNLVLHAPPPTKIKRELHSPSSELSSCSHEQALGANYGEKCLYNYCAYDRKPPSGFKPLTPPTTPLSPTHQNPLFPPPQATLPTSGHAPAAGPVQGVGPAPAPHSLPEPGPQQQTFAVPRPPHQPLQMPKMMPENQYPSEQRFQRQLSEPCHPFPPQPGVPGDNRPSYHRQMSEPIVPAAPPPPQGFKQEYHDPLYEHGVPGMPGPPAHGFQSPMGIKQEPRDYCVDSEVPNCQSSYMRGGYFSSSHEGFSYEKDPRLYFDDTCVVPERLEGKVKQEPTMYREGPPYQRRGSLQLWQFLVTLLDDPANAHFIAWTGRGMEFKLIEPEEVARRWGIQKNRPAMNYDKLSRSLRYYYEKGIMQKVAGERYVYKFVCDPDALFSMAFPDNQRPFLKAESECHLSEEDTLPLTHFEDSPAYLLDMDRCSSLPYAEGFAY

TCCGCT was tested. Which binding signal [1] did it give?
Its binding signal is 2.51 fold enrichment (6-mer frequency, TF over GST control).

What about the binding signal [2] of the same sequence?
The binding signal was 2.37 fold enrichment (6-mer frequency, TF over GST control).

And the binding signal [3]?
The binding signal was 1.51 fold enrichment (6-mer frequency, TF over GST control).

And the binding signal [4]?
Its binding signal is 2.63 fold enrichment (6-mer frequency, TF over GST control).

And the binding signal [5]?
The binding signal was 2.13 fold enrichment (6-mer frequency, TF over GST control).

And the binding signal [6]?
Its binding signal is 2.01 fold enrichment (6-mer frequency, TF over GST control).

What about the binding signal [7] of the same sequence?
The binding signal was 2.27 fold enrichment (6-mer frequency, TF over GST control).

What about the binding signal [8] of the same sequence?
Its binding signal is 2.15 fold enrichment (6-mer frequency, TF over GST control).

What about the binding signal [9] of the same sequence?
Its binding signal is 1.84 fold enrichment (6-mer frequency, TF over GST control).

What about the binding signal [10] of the same sequence?
Its binding signal is 2.44 fold enrichment (6-mer frequency, TF over GST control).

What about the binding signal [11] of the same sequence?
The binding signal was 2.12 fold enrichment (6-mer frequency, TF over GST control).

And the binding signal [12]?
Its binding signal is 2.23 fold enrichment (6-mer frequency, TF over GST control).

And the binding signal [13]?
The binding signal was 2.32 fold enrichment (6-mer frequency, TF over GST control).

And the binding signal [14]?
The binding signal was 2.51 fold enrichment (6-mer frequency, TF over GST control).

And the binding signal [15]?
The binding signal was 2.07 fold enrichment (6-mer frequency, TF over GST control).

And the binding signal [16]?
Its binding signal is 2.58 fold enrichment (6-mer frequency, TF over GST control).

And the binding signal [17]?
The binding signal was 2.44 fold enrichment (6-mer frequency, TF over GST control).

What about the binding signal [18] of the same sequence?
The binding signal was 2.44 fold enrichment (6-mer frequency, TF over GST control).

Reference: article PMC7862700, “An all-to-all approach to the identification of sequence-specific readers for epigenetic DNA modifications on cytosine”
